The campaign covered roughly 360,000 compounds. About 2,200 (0.61%) were called active. Many of the other results were omitted from the sample, so actives are more common in it than they were. A number with no mark means an inactive call.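 The calls were made as follows: active = inhibition above a per-plate cutoff, the plate's mean sample inhibition plus 3 SD (cut at about 24% in these data); inactive = the rest.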
assay: calcium signal blockers in parental CHO-K1 cells – cell-based, Fluo-8 calcium fluorescence, full deck, 1536-well, counter-screen for M1 antagonist project, primary screen (AID 602250); conditions: ATP-induced calcium, Fluo-8 fluorescence, at 3 µM, hits give high values;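 also: 0% = DMSO plus EC80 ATP and 100% = DMSO alone without ATP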

Going from `O=C(Nc1c(C(=O)N2CCCCC2)cnn1-c1ccccc1)c1ccco1` to `O=C(Nn1cc(C(=O)N2CCN(c3ccccc3F)CC2)c2ccccc2c1=O)c1cnccn1`, the inhibition falls from -0.49% to -2.09%.

First: O=C(Nc1ccc(-n2cccn2)cc1)C1CCN(Cc2ccsc2)CC1
Second: Cc1cccn2c(=O)c(/C=C(\C#N)S(=O)(=O)c3ccc(Cl)cc3)c(N3CCC(C(N)=O)CC3)nc12
The inhibition of the first is higher: 9.41% for the first, -14.1% for the second.

Going from `Cc1cc(C)cc(C(=O)N(CCc2ccccc2)C2=CC3CCC(C2)N3C)c1` (configuration not stated) to `O=C(NCc1ccccc1)[C@@H]1CSC2c3ccccc3C(=O)N21` (some centres not stated), the inhibition rises from -5.45% to -4.7%.

First: CCN(CC(=O)NC(C)C)C(=O)CCNC(=O)c1ccc(Cl)cc1
Second: COC(=O)c1ccccc1NC(=O)CN(Cc1ccc(Cl)cc1)S(C)(=O)=O
The inhibition of the first is higher: -14.6% for the first, -17.4% for the second.

First: O=C1NC[C@@H](Cc2ccc(O)cc2)N(CCc2cccc(F)c2)C1=O
Second: O=C(NCCCO)c1cc2c([nH]c3ccccc32)c(-c2ccc(F)cc2)n1
The inhibition of the first is higher: -5% for the first, -6.07% for the second.

Going from `N#Cc1c(N2CCCCC2)nc(N)c2c(N)nc(SCC(=O)O)cc12` to `Cn1c(SCC(=O)NC2CCCCC2)nnc1-c1cc2ccccc2o1`, the inhibition rises from -8.03% to -5.47%.

Compared with `Cc1ccc(OS(=O)(=O)c2ccc(-c3csc(C)n3)s2)c(C)c1`, `CC(=O)c1c(C)[nH]c(C(=O)COC(=O)CCOc2ccc(C)cc2)c1C` is higher in inhibition: -12% for the first, 4.03% for the second.

First: CC1=C2C(=O)OC(c3ccoc3)C2(C)CCC1 (configuration not stated)
Second: COc1ccc2cc(C(=O)NCC3CCCO3)[nH]c2c1 (configuration not stated)
The inhibition of the first is higher: -12.4% for the first, -13.7% for the second.

Going from `Cc1ccc(-n2nc3c(=O)n(C(C)C(=O)NCc4ccc5c(c4)OCO5)nc(C)c3c2C)cc1` (configuration not stated) to `COCCCN(C(=O)Cn1ncc2c(=O)oc3ccc(C)cc3c21)C(C)c1ccncc1` (configuration not stated), the inhibition rises from -17.4% to -9.26%.

First: CC1=C(C(=O)N(C)C)CC(CC(=O)NCCN2CCOCC2)C(=O)N1Cc1ccccc1 (configuration not stated)
Second: CN(C(=O)CN1C(=O)NC(C)(CCc2ccccc2)C1=O)c1ccccc1 (configuration not stated)
The inhibition of the first is lower: -3.35% for the first, -3.27% for the second.

Going from `COc1ccc(OC)c(C2C3=C(N=c4s/c(=C\c5cccc(O)c5)c(=O)n42)c2ccccc2CC3)c1` (configuration not stated) to `O=C1NNC(c2ccccc2)=N/C1=C\c1ccc(Cl)cc1`, the inhibition rises from -5.43% to 3.07%.

Compared with `CCOc1ccccc1NC(=S)NC(=O)CCc1ccccc1`, `COC(=O)Cc1ccc(NC(=S)NCc2ccco2)cc1` is higher in inhibition: -6.79% for the first, 2.26% for the second.

Going from `CC(=O)c1cc(C#N)c(SCC(=O)Nc2nccs2)nc1C` to `CCc1c(SCCC(=O)O)nc2ccccc2c1C`, the inhibition falls from -13.3% to -13.8%.

First: Clc1cc(NC2CCCCC2)ncn1
Second: Cc1ccc(N2C(=O)CC(Sc3ncn[nH]3)C2=O)cc1 (configuration not stated)
The inhibition of the first is higher: 0.49% for the first, -12.5% for the second.

First: CCCCn1nnnc1C(c1cccc(OC)c1OC)N1CCN(C/C=C/c2ccccc2)CC1 (configuration not stated)
Second: Fc1ccccc1CCNc1nnnn1-c1ccccc1
The inhibition of the first is lower: -19.7% for the first, -1.72% for the second.

First: CN(c1ccccc1)S(=O)(=O)c1ccc(Cl)c(C(=O)OCC(N)=O)c1
Second: CN(C)c1ccc(CSc2ccccc2)cc1
The inhibition of the first is higher: 4.64% for the first, -21.6% for the second.

Compared with `Nc1ccc2nn(-c3ccc(Cl)cc3)nc2c1`, `Cn1cncc1COC(=O)c1ccc(Cl)cc1` is higher in inhibition: -10.4% for the first, 9.06% for the second.

Going from `COc1ccc(-c2nc(SCC(=O)N3CCOCC3)n[nH]2)cc1` to `Cc1ccc(C2=C/C(=C\c3cccnc3)C(=O)O2)cc1`, the inhibition rises from -11.8% to 6.03%.

Compared with `CCNC(=S)NCC`, `CCCCCCN1C[C@@H](O)[C@H](n2cc(COC(=O)c3ccccc3)nn2)C[C@@H]1c1ccc(Cl)cc1` is higher in inhibition: -17.7% for the first, 0.85% for the second.

With `CCCN(CCc1ccccc1)C1CCc2c(O)cccc2C1` (configuration not stated) the inhibition was 27.5% (active).
In the case of `Cc1cc(C)c(C#N)c(N2CCC(C(N)=O)CC2)n1`, the inhibition is reported as 23.7% (active).
In the case of `O=C(Cc1ccc(Cl)cc1)NC(=S)Nc1ccccc1O`, the inhibition is reported as 31.4% (active).
For `CC(=O)c1c(C)[nH]c(C(=O)COC(=O)c2cccc(S(=O)(=O)N(C)c3ccccc3)c2)c1C`, the inhibition was 43.1% (active).
With `CN(C)c1ccc(/C=C2\NC(=S)N(Cc3ccccc3)C2=O)cc1` the inhibition was 53.4% (active).
With `COc1ccc(N2C(=O)CC(Sc3n[nH]c(-c4ccc(C)cc4)n3)C2=O)cc1` (configuration not stated) the inhibition was 24.5% (active).
In the case of `O=C1OC(c2ccc(Cl)cc2)=N/C1=C\c1cccnc1`, the inhibition is reported as 32.7% (active).
With `CN1OC(COC(=O)c2ccc(Cl)cc2)CC1c1ccccc1` (configuration not stated) the inhibition was 28.7% (active).
For `O=C(NCC1CCCO1)c1cc2c([nH]c3ccccc32)c(-c2ccc(F)cc2)n1` (configuration not stated), the inhibition was 31.3% (active).

Reference: PubChem BioAssay AID602250 (The Scripps Research Institute Molecular Screening Center, 2012)
